Sampled rows, rich in hits. Any-hit rate of the full collection: about 1.2%.
RGS7-Gao: RGS7-Galphao binding modulators, primary screen, biochemical, multiplexed bead flow cytometry; Guanine nucleotide-binding protein G(o) subunit alpha (Homo sapiens), P09471; binding response (% of control), % at 10 µM; 220,000 tested, 0.35% active; actives lie on both sides; in the data active means binding response below about 49% or above about 150%; inconclusive means no clear call, values can overlap the other calls; inactive means in between;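 further: fluorescent Galphao held in activated GDP-AlF4 state binding bead-coupled RGS7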
Target sequence (P09471 whole entry, looked up): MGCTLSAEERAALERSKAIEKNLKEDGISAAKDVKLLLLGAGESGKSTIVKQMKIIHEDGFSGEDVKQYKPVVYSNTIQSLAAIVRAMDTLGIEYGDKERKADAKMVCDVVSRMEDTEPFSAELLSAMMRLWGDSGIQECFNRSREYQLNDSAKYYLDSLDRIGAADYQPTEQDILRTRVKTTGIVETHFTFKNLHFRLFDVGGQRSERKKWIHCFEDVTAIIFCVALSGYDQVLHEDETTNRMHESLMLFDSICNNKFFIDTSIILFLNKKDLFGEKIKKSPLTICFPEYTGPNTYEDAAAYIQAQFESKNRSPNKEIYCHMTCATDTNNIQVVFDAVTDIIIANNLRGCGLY
RGS4-Gao reg: modulators of RGS4 binding to Galphao, primary screen, biochemical, multiplexed bead flow cytometry; Guanine nucleotide-binding protein G(o) subunit alpha (Homo sapiens), P09471; 220,000 tested, 0.33% active; actives lie on both sides; binding response (% of control), % at 10 µM; AID 1415, 2008; in the data active means binding response below about 49% or above about 150%; inactive means in between;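 further: fluorescent Galphao activated with aluminum fluoride binding bead-coupled RGS4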
GSH fluor: compound fluorescence on glutathione beads, profiling panel, artefact control, biophysical, 488/530 nm, flow cytometry; GSH beads flow cytometry, compound fluorescence 488/530 nm; active compounds read high; fluorescence (KMESF) at 10 µM; 190,000 tested, 0.25% active; AID 1776, 2009; in the data active means fluorescence above about 89;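 further: glutathione beads carrying GST-tagged Bcl family fusion proteins plus one bare bead set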
Avidin bead fluor: green autofluorescence of compounds with avidin beads – biophysical, 488/530 nm, flow cytometry, artefact control, profiling panel. fluorescence (KMESF) at 10 µM. AID 1775, 2009. compound fluorescence 488/530 nm; active compounds read high. 220,000 tested, 0.38% active; in the data active means fluorescence above about 47
RGS8-Gao reg: RGS8-Galphao binding modulators, primary screen, biochemical, multiplexed bead flow cytometry; Guanine nucleotide-binding protein G(o) subunit alpha (Homo sapiens), P09471; actives lie on both sides; response (percent of control binding), % at 10 µM; 220,000 tested, 0.34% active; AID 1423, 2008; in the data active means response below about 60% or above about 140%; inactive means in between;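 further: Galphao activated as the GDP aluminium fluoride complex binding bead-coupled RGS8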
RGS16-Gao HTS: modulators of RGS16 binding to Galphao, primary screen, biochemical, human proteins, multiplexed bead flow cytometry. bead-based flow cytometry RGS16-Galphao binding, fluorescence; actives lie on both sides. 220,000 tested, 0.38% active. binding response (% of control), % at 10 µM. AID 1441, 2008. Regulator of G-protein signaling 16 (Homo sapiens) + Guanine nucleotide-binding protein …;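 further: Galphao activated by GDP with aluminum fluoride before binding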
RGS-Gao: modulators of RGS–Galpha-o binding, primary screen, biochemical, multiplexed beads, flow cytometry, RGS4/7/8/16/19; shares compounds with RGS16-Gao HTS; multiplexed bead flow cytometry; 1,600 tested, 99% active; RGS4–Galpha-o binding response, % at 10 µM;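 further: fluorescently labeled Galpha-o bound to GDP with aluminium fluoride binding biotinylated RGS beads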
Target sequence (P09471 whole entry, looked up): as above
Target sequence (P49798 whole entry, looked up): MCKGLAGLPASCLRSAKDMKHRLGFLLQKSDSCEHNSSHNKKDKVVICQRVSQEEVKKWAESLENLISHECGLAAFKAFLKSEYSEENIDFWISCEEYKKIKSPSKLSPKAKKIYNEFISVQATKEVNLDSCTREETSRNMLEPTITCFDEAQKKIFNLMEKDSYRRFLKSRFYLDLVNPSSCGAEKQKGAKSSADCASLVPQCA
Avidin counter: disruption of biotin probe capture by avidin, counter-screen for RGS protein interaction modulators, biochemical, flow cytometry, bead-based; shares compounds with RGS16-Gao HTS; streptavidin beads, fluorescein-biotin binding; inhibition, % at 10 µM; 1,700 tested, under 10 active; AID 1783, 2009;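 active means inhibition above 50%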;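 further: median green fluorescence of gated singlet beads compared with DMSO control wells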
RGS8-Gao single: RGS8-Galphao binding modulators, confirmation, biochemical, multiplexed bead flow cytometry, single concentration. shares compounds with RGS16-Gao HTS. bead-based flow cytometry RGS8-Galphao binding, fluorescence; actives lie on both sides. binding response (% of control), % at 10 µM. 1,700 tested, 3% active; in the data active means binding response below about 72% or above about 130%; inactive means in between;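 further: Galphao activated as GDP AlF4 complex before binding bead RGS8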
RGS7-Gao single: RGS7-Galphao binding modulators, confirmation, biochemical, multiplexed bead flow cytometry, single concentration; 1,700 tested, 7.8% active; bead-based flow cytometry RGS7-Galphao binding; actives lie on both sides; response (percent of control binding), % at 10 µM; AID 1837, 2009; shares compounds with RGS16-Gao HTS; in the data active means response below about 75% or above about 130%; inactive means in between;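 further: fluorescent Galphao activated with GDP and aluminum fluoride binding bead-coupled RGS7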
RGS16-Gao conf: modulators of RGS16-Galphao protein binding, confirmation, biochemical, single concentration, multiplexed bead flow cytometry | AID 1838, 2009 | 1,700 tested, 4% active | response (% of control binding), % at 10 µM | bead-based flow cytometry; actives lie on both sides | shares compounds with RGS16-Gao HTS; in the data active means response below about 74% or above about 130%; inactive means in between;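 further: Galphao activated as the GDP aluminium fluoride complex binding bead-coupled RGS16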
RGS4-Gao confirm: modulators of RGS4-Galphao protein binding, confirmation, biochemical, single concentration, multiplexed bead flow cytometry. actives lie on both sides. AID 1840, 2009. binding response (% of control), % at 10 µM. 1,700 tested, 4% active. shares compounds with RGS16-Gao HTS; in the data active means binding response below about 74% or above about 130%; inactive means in between
RGS19-Gao single: regulators of RGS19-Galphao binding, confirmation, biochemical, single point, multiplexed bead flow cytometry; shares compounds with RGS16-Gao HTS; bead-based flow cytometry RGS19-Galphao binding; actives lie on both sides; response (percent of control binding), % at 10 µM; 1,700 tested, 5% active; AID 1841, 2009; in the data active means response below about 50% or above about 160%; inactive means in between
Each line names hits and unclear results; the compound was inactive in the other large screens (follow-up assays come after a bar, where shown); [ ] = dose if it differs, or a comment. Unless noted, how the calls were made is not given here.

COC(=O)c1cc(NS(=O)(=O)c2ccc(C(C)C)cc2)ccc1N1CCOCC1	RGS7-Gao inconclusive (no result: GSH fluor)
Cc1ccc(Cl)cc1N(CC(=O)NC1CCCCC1)S(C)(=O)=O	RGS7-Gao 197[activator], RGS4-Gao reg 180[activator], RGS8-Gao reg 247[activator] | Avidin counter inactive | RGS8-Gao single inactive | RGS7-Gao single inactive | RGS16-Gao conf inactive | RGS4-Gao confirm inactive | RGS19-Gao single inactive
Cc1ccc2nc(-c3ccc(NC(=O)CNC4CC4)cc3)sc2c1	RGS7-Gao 217[activator], Avidin bead fluor 101 | RGS-Gao 108 | Avidin counter inactive | RGS8-Gao single inactive | RGS7-Gao single inactive | RGS16-Gao conf inactive | RGS4-Gao confirm inactive | RGS19-Gao single inactive
O=C(O)C1CSC2(c3ccc(Br)cc3)CCC(=O)N12 (stereo unspecified)	none
FC(F)(F)c1ccnc(Sc2n[nH]c(C(F)(F)F)n2)c1	RGS7-Gao inconclusive (no result: GSH fluor)
CCCCN(CCCC)CCCNC(=O)c1ccc2nc(-c3ccccc3NC(C)=O)c(=O)[nH]c2c1	none
CCNC(=O)Cn1c(=O)c(=O)n(Cc2ccccc2)c2ccc(Cl)cc21	RGS7-Gao 171[activator], RGS4-Gao reg 162[activator], Avidin bead fluor 57, RGS16-Gao HTS 243[activator] | Avidin counter inactive | RGS8-Gao single inactive | RGS7-Gao single inactive | RGS16-Gao conf inactive | RGS4-Gao confirm inactive | RGS19-Gao single inactive
O=C(Nc1ccc(Cl)c(Cl)c1)Nc1ccccc1O	RGS7-Gao inconclusive, RGS4-Gao reg 13.2, RGS8-Gao reg 38.7, RGS16-Gao HTS 16.5 (no result: GSH fluor) | Avidin counter inactive | RGS8-Gao single inactive | RGS7-Gao single 70.3 | RGS16-Gao conf inactive | RGS4-Gao confirm inactive | RGS19-Gao single inactive
O=C(O)COc1ccccc1/C=N/NC(=O)Cc1csc(Nc2cccc(C(F)(F)F)c2)n1	RGS7-Gao inconclusive, RGS4-Gao reg 39, RGS8-Gao reg 40 | Avidin counter inactive | RGS8-Gao single inactive | RGS7-Gao single inactive | RGS16-Gao conf inactive | RGS4-Gao confirm inactive | RGS19-Gao single inactive
COc1ccc(-c2csc(NC(=O)c3ccc(OCC(=O)N4CCOCC4)c(OC)c3)n2)cc1OC	RGS16-Gao HTS 18.4 | RGS-Gao 97.0 | Avidin counter inactive | RGS8-Gao single inactive | RGS7-Gao single inactive | RGS16-Gao conf inactive | RGS4-Gao confirm inactive | RGS19-Gao single inactive
CCc1cccc(CC)c1NC(=S)NCC(c1cccnc1)N1CCOCC1 (stereo unspecified)	none
Cc1sc(N)c(C(=O)c2ccccc2)c1C	RGS7-Gao 253[activator], Avidin bead fluor 248 | RGS-Gao 126 | Avidin counter inactive | RGS8-Gao single inactive | RGS7-Gao single inactive | RGS16-Gao conf inactive | RGS4-Gao confirm inactive | RGS19-Gao single inactive
CCC(C)NC(=O)C1c2cc(OC)c(OC)cc2C(=O)N(C)C1c1ccc(OC)cc1 (stereo unspecified)	none
Cc1ccc2c(c1)NC(c1cccs1)C1=C(CC(C)(C)CC1=O)N2 (stereo unspecified)	none
COc1ccccc1NC(=S)NC(C)=O	none
Cn1ncc(Cl)c1C(=O)NC1C2CC3CC(C2)CC1C3 (stereo unspecified)	none
CCOc1ccc(N(CC(=O)Nc2ccccc2)S(C)(=O)=O)cc1	RGS16-Gao HTS -46 | RGS-Gao 80 | Avidin counter inactive | RGS8-Gao single inactive | RGS7-Gao single inactive | RGS16-Gao conf inactive | RGS4-Gao confirm inactive | RGS19-Gao single inactive
NC(=O)C1CCN(C2=C(NS(=O)(=O)c3ccccc3)C(=O)c3ccccc3C2=O)CC1	RGS7-Gao inconclusive, RGS4-Gao reg 26, RGS8-Gao reg 19, RGS16-Gao HTS 16 (no result: GSH fluor) | Avidin counter inactive | RGS8-Gao single inactive | RGS7-Gao single inactive | RGS16-Gao conf inactive | RGS4-Gao confirm inactive | RGS19-Gao single inactive
CCOCC(=O)Nc1c(C)n(C)n(-c2ccccc2)c1=O	none
Cc1ccc(-n2c(C)n[nH]c2=S)cc1	RGS16-Gao HTS 183[activator] | RGS-Gao 115 | Avidin counter inactive | RGS8-Gao single inactive | RGS7-Gao single 130[activator] | RGS16-Gao conf inactive | RGS4-Gao confirm inactive | RGS19-Gao single inactive
CSC1=N/C(=C/c2cccnc2)C(=O)N1Cc1ccccc1	RGS7-Gao inconclusive, RGS4-Gao reg -9.4, RGS8-Gao reg 11.5, RGS16-Gao HTS -5.1 (no result: GSH fluor) | Avidin counter inactive | RGS8-Gao single inactive | RGS7-Gao single inactive | RGS16-Gao conf inactive | RGS4-Gao confirm inactive | RGS19-Gao single inactive

Assay outcomes from PubChem BioAssay.
